# Data: PMC9838217, “Structure of SALL4 zinc finger domain reveals link between AT-rich DNA binding and Okihiro syndrome”
# Numbering of substitutions follows the chain as printed.
# What was measured:
# Experiment in all cases: HT-SELEX; high values mean tight binding
# Settings in all cases: protein: recombinant; vector His6-GST; dsDNA, one strand shown
# [1] = biological target: T1, SALL4 ZFC4 WT (HT-SELEX) (Mus musculus, UniProt Q8BX22 870-940)
# T1 sequence: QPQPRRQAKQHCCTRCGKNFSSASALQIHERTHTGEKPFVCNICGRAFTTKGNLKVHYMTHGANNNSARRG
# Summary of the method: (§1)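 For each canonical k-mer, binding signal is the read fraction as fold change versus the initial random library. Data came from up to 6 triplicate cycles in which purified recombinant mouse SALL4 zinc finger cluster 4 (residues 870–940, 1 µg) was incubated 10 min at room temperature with library DNA (1.5 µg first cycle, 200 ng later) in 100 µl of 10 mM Tris–HCl pH 7.5, 50 mM NaCl, poly(dI-dC), DTT, followed by Ni2+ bead capture, PCR amplification, MiSeq sequencing and a 6-mer scan.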
# [2] = biological target: T2, SALL4 ZFC4 R900W (HT-SELEX) (Mus musculus, UniProt Q8BX22 870-940, R900W)
# T2 sequence: T1 sequence with R31W
# Summary of the method: as §1
# [3] = biological target: T3, SALL4 ZFC4 G921D (HT-SELEX) (Mus musculus, UniProt Q8BX22 870-940, G921D)
# T3 sequence: T1 sequence with G52D
# Summary of the method: as §1
Sequence,binding signal [1] [fold-change vs cycle 0],binding signal [2] [fold-change vs cycle 0],binding signal [3] [fold-change vs cycle 0]
AAATAA,3.25 ± 0.208,2.56 ± 0.166,2.14 ± 0.25
CGTGTA,0.651 ± 0.0387,0.756 ± 0.0247,0.812 ± 0.0246
TATTAA,5.02 ± 0.457,2.69 ± 0.232,2.25 ± 0.285
CAAACA,1.04 ± 0.0367,1.17 ± 0.0357,1.18 ± 0.0394
AGACTA,1.31 ± 0.0607,1.47 ± 0.0959,1.41 ± 0.0994
ATTACC,1.49 ± 0.0761,1.51 ± 0.105,1.43 ± 0.105
CGATTC,0.682 ± 0.0336,0.738 ± 0.0472,0.84 ± 0.0386
GGGGTA,0.484 ± 0.0383,0.541 ± 0.0115,0.611 ± 0.0687
GGACAA,0.637 ± 0.0222,0.742 ± 0.00957,0.828 ± 0.043
TCTCCA,0.872 ± 0.044,0.992 ± 0.0225,0.99 ± 0.0254
ACAACC,0.707 ± 0.0139,0.814 ± 0.0173,0.875 ± 0.0311
AATCAC,1.31 ± 0.0497,1.46 ± 0.03,1.42 ± 0.0791
AACTAT,2.16 ± 0.123,1.96 ± 0.0882,1.76 ± 0.173
CTTTTC,1.14 ± 0.0195,1.29 ± 0.0412,1.218 ± 0.00999
TAGCCA,0.536 ± 0.0328,0.614 ± 0.0132,0.733 ± 0.0537
ATAAGA,2.45 ± 0.123,2.3 ± 0.143,1.92 ± 0.245
ATGGTG,0.792 ± 0.0243,0.882 ± 0.0384,0.941 ± 0.0443
CCCGAA,0.314 ± 0.0034,0.403 ± 0.0174,0.512 ± 0.0767
CCGGTA,0.345 ± 0.0119,0.396 ± 0.0133,0.501 ± 0.0627
GTATCA,1.39 ± 0.0637,1.4 ± 0.0395,1.38 ± 0.0408
CAATCC,0.816 ± 0.0436,0.939 ± 0.0312,0.973 ± 0.0236

Sequence,binding signal [1] [fold-change vs cycle 0],binding signal [2] [fold-change vs cycle 0],binding signal [3] [fold-change vs cycle 0]
CCTGGA,0.496 ± 0.0295,0.556 ± 0.0141,0.647 ± 0.0202
CAGTGA,0.806 ± 0.0191,0.934 ± 0.023,0.957 ± 0.0322
ATGGCA,0.55 ± 0.0226,0.607 ± 0.0241,0.733 ± 0.0739
CTGTAC,0.751 ± 0.0338,0.874 ± 0.0496,0.911 ± 0.0674
ACCACA,0.701 ± 0.0312,0.793 ± 0.0317,0.841 ± 0.0188
CATCCA,0.851 ± 0.0432,0.934 ± 0.0343,0.974 ± 0.0408
CCAACC,0.393 ± 0.0262,0.466 ± 0.0254,0.565 ± 0.0588
CTCCCA,0.474 ± 0.0284,0.569 ± 0.0121,0.655 ± 0.0274
TCTTAA,2.07 ± 0.0682,2.14 ± 0.15,1.86 ± 0.222
CGGTCA,0.331 ± 0.0331,0.405 ± 0.0336,0.52 ± 0.0692
GATCCC,0.519 ± 0.025,0.62 ± 0.0104,0.711 ± 0.017
AGGGTA,0.87 ± 0.0133,1 ± 0.0465,0.989 ± 0.0135
ACACAT,1.25 ± 0.0206,1.33 ± 0.0439,1.32 ± 0.0216
ATATAC,2.19 ± 0.164,1.98 ± 0.103,1.78 ± 0.131
CCTACA,0.76 ± 0.0346,0.876 ± 0.0282,0.919 ± 0.0351
CCCCTC,0.31 ± 0.0217,0.35 ± 0.0216,0.456 ± 0.0591
CATAGC,0.663 ± 0.0317,0.746 ± 0.0368,0.844 ± 0.0408
CCTCCA,0.517 ± 0.0262,0.603 ± 0.0398,0.687 ± 0.0633
GGGTAC,0.482 ± 0.0239,0.556 ± 0.011,0.641 ± 0.0594
AGACCT,0.753 ± 0.0476,0.917 ± 0.0202,0.963 ± 0.0152
GTCAGA,0.728 ± 0.0316,0.836 ± 0.0595,0.887 ± 0.0403
